{"source": "PubChem BioAssay", "note": "Values without a mark were called inactive. The source made the active and inactive calls.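 The calls were made as follows: active = inhibition at or above 50% relative to wild type and mutant plate controls; inactive = inhibition below 50%.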", "data": [{"experiment": "loss of swimming-algae plug formation – whole organism, Chlamydomonas reinhardtii, WT vs cilia-less mutant, absorbance, 96-well, primary screen (AID 463189);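 also: 0% = wild type cc124 cells in DMSO and 100% = ciliumless bld1 mutant cells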", "conditions": "Chlamydomonas reinhardtii gravitaxis, OD600 absorbance, 2 days; at 10 µM; stronger effect = higher value", "values": [{"smiles": "CCCc1c(-c2ccc(O)cc2)nn(-c2ccc(O)cc2)c1-c1ccc(O)cc1", "inhibition": "6.07%"}, {"smiles": "CCC1(C)CC(=O)NC1=O", "note": "(configuration not stated)", "inhibition": "1.95%"}, {"smiles": "CC(C)(C)c1ccc(S(=O)(=O)/C=C/C#N)cc1", "inhibition": "155% (active)"}, {"smiles": "O=C1Cc2c([nH]c3ccc(Br)cc23)-c2ccccc2N1", "inhibition": "-1.32%"}, {"smiles": "CCCCNc1ccc(C(=O)OCCN(C)C)cc1", "inhibition": "8.43%"}, {"smiles": "C[C@H]1CC2C3CCC4=CC(=O)C=C[C@]4(C)[C@@]3(Cl)[C@@H](O)C[C@]2(C)[C@@]1(O)C(=O)CO", "note": "(some centres not stated)", "inhibition": "-2.71%"}, {"smiles": "CCCOC(=O)c1c(-c2ccccc2)nc(CC)c(C(=O)SCC)c1CCC", "inhibition": "10.6%"}, {"smiles": "COc1cc(C(O)C(=O)O)ccc1O", "note": "(configuration not stated)", "inhibition": "2.56%"}, {"smiles": "CC(C)[C@@H](CO)Nc1nc(Nc2cccc(Cl)c2)c2ncn(C(C)C)c2n1", "inhibition": "-2.67%"}, {"smiles": "CC(C)C[C@H](NC(=O)[C@@H](O)[C@H](N)Cc1ccccc1)C(=O)O", "inhibition": "3.44%"}, {"smiles": "NC(=S)c1ccc[n+]([C@@H]2O[C@@H](COP(=O)([O-])OP(=O)(O)OC[C@H]3O[C@@H](n4cnc5c(N)ncnc54)C(OP(=O)(O)O)[C@H]3O)C(O)C2O)c1", "note": "(some centres not stated)", "inhibition": "6.21%"}, {"smiles": "N[C@@H](CCCC(=O)O)C(=O)O", "inhibition": "6.53%"}, {"smiles": "C1CCc2nnnn2CC1", "inhibition": "5.68%"}, {"smiles": "C[C@](N)(Cc1ccc(O)cc1)C(=O)O", "inhibition": "6.91%"}, {"smiles": "CC(N=C(NC#N)Nc1ccncc1)C(C)(C)C", "note": "(configuration not stated)", "inhibition": "-9.18%"}, {"smiles": "CNc1ncnc2c1ncn2[C@H]1C[C@H](OP(=O)(O)O)[C@@H](COP(=O)(O)O)O1", "inhibition": "1.24%"}, {"smiles": "O=C1C(SCCO)=C(SCCO)C(=O)c2ccccc21", "inhibition": "152% (active)"}, {"smiles": "N[C@H](C(=O)O)[C@H](O)C(=O)O", "inhibition": "0.558%"}, {"smiles": "CC1(NCC(O)COc2cccc3[nH]ccc23)CCC(C(C)(C)NC(=O)CBr)CC1", "note": "(configuration not stated)", "inhibition": "5.45%"}, {"smiles": "CN1C2CCC1CC(OC(c1ccccc1)c1ccccc1)C2", "note": "(configuration not stated)", "inhibition": "1.86%"}, {"smiles": "CC(=O)NCCc1c[nH]c2ccc(O)cc12", "inhibition": "-4.58%"}, {"smiles": "COc1ccccc1N1CCN(CCCCNS(=O)(=O)c2cccc3c(N(C)C)cccc23)CC1", "inhibition": "-0.327%"}]}]}
